In PubChem BioAssay (EPA / NIEHS):
Calls of active or inactive are those of the source. The calls were made as follows: active = hit-call score of the fitted dose curve at least 0.9, where 1 is the maximum; inactive = score below 0.9.

Assay: ATG_CMV_CIS: Attagene CIS-FACTORIAL HepG2 Assay for human CMV (Internal Marker) (AID 2282928);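 also: endpoint acts as a background internal control marker rather than a target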
Conditions: HepG2 CMV promoter reporter, transcription factor profiling; actives raise or lower the signal
Protocol: ATG_CIS is a cell-based, multiplexed-readout assay that uses HepG2, a human liver cell line, with measurements taken at 24 hours after chemical dosing in a 24-well plate.ATG_CMV_CIS is one of 52 assay component(s) measured or calculated from the ATG_CIS assay. It is designed to make measurements of mRNA induction, a form of inducible reporter, as detected with fluorescence intensity signals by Reverse transcription polymerase chain reaction (RT-PCR) and Capillary electrophoresis technology.Data from the assay component ATG_CMV_CIS was analyzed into 1 assay endpoint. This assay endpoint, ATG_CMV_CIS, was analyzed with bidirectional fitting relative to DMSO as the negative control and baseline of activity. Using a type of inducible reporter, measures of mRNA for gain or loss-of-signal activity can be used to understand the background control at the transcription factor-level as they relate to the gene . Furthermore, this assay endpoint can be referred to as a secondary readout, because this assay has produced multiple assay endpoints where this one serves a background control function. To generalize the intended target to other relatable targets, this assay endpoint is annotated to the background measurement intended target family, where the subfamily is internal marker.
Human liver HepG2 cells are transiently transfected with multiple reporter transcription units (MRTUs) in 6-well plates using FuGene 6 reagent (Roche; 3 ml FuGene/1 mg DNA). The MRTU constructs are regulated by a cis-regulating element (promoter). […] A major difference between the CIS and TRANS system is that in CIS activities of endogenous TFs are measured, whereas the TRANS assay evaluates changes in activities of exogenous, chimeric NR-Gal4 proteins. […] At the end of 24 hour incubation, total RNA was isolated using TriZol reagent (Invitrogen). The isolated RNA is then reverse-transcribed using oligo(dT) primer and Mo-MLV reverse transcriptase (Invitrogen) with DNAse I (Ambion) treatment for 30 min. The one-tenth of the produced cDNA was amplified by PCR using Taq DNA polymerase (Invitrogen) and two reporter sequence-specific primers. The PCR products were fluorescently labeled by primer extension with 6-arboxyfluorescein (6-FAM) 5'-labeled reporter sequence-specific primer (2 min at 95 C, 20 s at 68 C and 10 min at 72 C) and these products were digested with 5U of HpaI (New England Biolabs) for 2h at 37 C. The fragments were purified using Qiaquick PCR columns (Qiagen), analyzed on an ABI 3130xL genetic analyzer (Applied Biosystems) with peak positions identified by using a set of X-rhodamine (ROX)-labeled MapMarker1000 molecular weight standards (BioVentures). The raw capillary electrophoresis data was processed using Attagraph software (Attagene).

SMILES	outcome	AC50
CCN(CCC#N)c1ccc(N=Nc2c(Cl)cc([N+](=O)[O-])cc2Cl)cc1	inactive	
CC(C)(C)C(=O)CCc1ccc(Cl)cc1	inactive	
NNC(=O)c1cccc(C(=O)NN)c1	inactive	
CCOC(F)(F)C(F)(F)C(F)(F)C(F)(F)F	inactive	
CC(C)=CC1CC(C)CCO1 (stereo not given)	inactive	
Cc1cccc(OCCOc2cccc(C)c2)c1	inactive	
CC(C)c1ccc(C=O)cc1	inactive	
CC(C)c1ccc2cc(C(C)C)ccc2c1		45.5 µM (active)
CCCCC(CC)COC(=O)c1ccccc1 (stereo not given)	inactive	
CCCCCCCCCCCCCCCC[N+](C)(C)CC		8.84 µM (active)
COc1c2ccoc2cc2oc(=O)ccc12	inactive	
C=CC(=O)OCCOC1C2CCC1C1CC=CC12 (stereo not given)	inactive	
CCN(CC)c1ccc(C(=O)c2ccccc2C(=O)O)c(O)c1	inactive	
CN(C)CCCN(C)C	inactive	
CC(CC=O)c1ccccc1 (stereo not given)	inactive	
O=C1CCCC(=O)O1	inactive	
Cc1ccc(C(C)c2ccc(C)c(C)c2)cc1C		40.9 µM (active)
CO[Si](OC)(OC)c1ccccc1	inactive	
COc1cc(C)ccc1C(C)C	inactive	
C[Si](C)O[Si](C)(C)O[Si](C)(C)O[Si](C)C	inactive	

SMILES	outcome	AC50
CCCCCCC1(C)CCC(=O)O1 (stereo not given)	inactive	
Cc1oncc1C(=O)Nc1ccc(C(F)(F)F)cc1	inactive	
CCO[Si](CCCN=C=O)(OCC)OCC	inactive	
O=C1Nc2ccccc2C1(c1ccc(O)cc1)c1ccc(O)cc1		136 µM (active)
CCCCCC/C=C/C=O	inactive	
CCC(Cc1ccccc1)(C(=O)c1ccc(N2CCOCC2)cc1)N(C)C (stereo not given)	inactive	
CCCCOCCOC(=O)COc1nc(Cl)c(Cl)cc1Cl	inactive	
CCOC(=O)c1ccc(N(C)C)cc1	inactive	
COC(F)(F)C(F)(C(F)(F)F)C(F)(F)F	inactive	
CC(=O)OCCC1CCCCC1	inactive	
NC(CO)(CO)CO	inactive	
O=c1n(CCO)c(=O)n(CCO)c(=O)n1CCO	inactive	
O=C(C(Cl)Cl)N1CCOC12CCCCC2	inactive	
O=c1[nH]c(=O)c2[nH]c(=O)[nH]c2[nH]1	inactive	
CCN(CCO)c1cccc(C)c1	inactive	
C=CC(=O)OCCOC(=O)C=C		27.2 µM (active)
C=CC(=O)OCCC(=O)O	inactive	
C[Si](C)(CCCN)O[Si](C)(C)CCCN	inactive	
Cc1cnc(NC(=O)C2=C(O)c3ccccc3S(=O)(=O)N2C)s1	inactive	
OC1OCCOC1O (stereo not given)	inactive	
